Experimental data: PubChem BioAssay (NCI)
This is part of a sample that, as a whole, favours compounds with a hit. Of some 83,000 tested, about 20% had one in any assay.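 Single-concentration screen, 48 h exposure, 96-well plates. Endpoint: percent growth. Below 10 = active.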 A number with no mark means an inactive call. Active and inactive are the calls of the source.

How the values were obtained:
Assay in all cases: NCI-60 one-dose screen, 48 h (100 = growth as untreated, 0 = no growth, -100 = all killed)
Settings in all cases: 10 µM unless noted
SR leukemia = test system: SR leukemia
RPMI-8226 leukemia = test system: RPMI-8226 leukemia
OVCAR-8 ovarian = test system: OVCAR-8 ovarian
OVCAR-5 ovarian = test system: OVCAR-5 ovarian
OVCAR-4 ovarian = test system: OVCAR-4 ovarian
SK-OV-3 ovarian = test system: SK-OV-3 ovarian
IGROV1 ovarian = test system: IGROV1 ovarian
OVCAR-3 ovarian = test system: OVCAR-3 ovarian
HS 578T breast = test system: HS 578T breast
NCI/ADR-RES ovarian = test system: NCI/ADR-RES ovarian

SMILES	growth (SR leukemia)	growth (RPMI-8226 leukemia)	growth (OVCAR-8 ovarian)	growth (OVCAR-5 ovarian)	growth (OVCAR-4 ovarian)	growth (SK-OV-3 ovarian)	growth (IGROV1 ovarian)	growth (OVCAR-3 ovarian)	growth (HS 578T breast)	growth (NCI/ADR-RES ovarian)
Clc1ccc(Nc2nnc(COc3ccccc3)c3ccccc23)cc1	-20.6% (active)	-25.3% (active)	5.02% (active)	23.1%	18.1%	9.17% (active)	16.1%	-35.1% (active)	14.4%	-1.13% (active)
COc1cc(-n2cc(-c3cc(O)c(C/C=C(\C)CCC=C(C)C)c(O)c3)nn2)cc2c1O[C@]1(C)CC[C@@H](O)C(C)(C)[C@H]1C2	4.49% (active)	-17.8% (active)	16.4%	29.6%	37.9%	34.8%	23.8%	-19.6% (active)	19.6%	17.3%
Cn1cc(-c2nonc2-c2c[nH]c3ccc(Br)cc23)c2cc(Br)ccc21	20.5%	41.3%	34%	37.6%	-2.18% (active)	53.7%	59%	33.6%	31.6%	36.6%
N#Cc1c(N)nnn1Cc1cc(=O)oc2c1ccc1ccccc12	105%	97.8%	96.8%	108%	108%	86%	101%	103%	101%	99.4%
CN1CCN(C(=O)OCc2ccc3c(Cl)cc(Cl)c(O)c3n2)CC1	14%	42%	45.1%	106%	46.8%	88.7%	56.6%	50.9%	80.2%	15%
O=C1CNC(c2ccccc2)C(c2ccccc2)N1 (stereo not given)	106%	75.2%	98%	86.5%	89%	107%	93%	107%	86.1%	81%
Cc1ccc(S(=O)(=O)N2CCCC2CO)cc1 (stereo not given)	112%	62.6%	103%	85.7%	93.5%	102%	90.6%	104%	79.5%	56.7%
COc1ccc(-c2nc3c(c(-c4ccccc4)nn3-c3ccccc3)c(-c3ccc(N4CCN(C)CC4)cc3)c2C#N)cc1	63.3%	87.4%	93.7%	104%	107%	109%	93.8%	103%	100%	93%
C#CCn1cnc2c(Nc3cccc(NC(=O)C=C)c3)ncnc21	68.5%	81.9%	76.2%	82%	86.6%	73.5%	74.8%	88.5%	74.5%	92.5%
O=S(=O)(NCCCNc1nccc(-c2c(-c3ccc(F)c(O)c3)nc3occn23)n1)c1ccccc1	70.2%	78.2%	94.8%	121%	104%	79.4%	92.1%	97.9%	87.3%	118%
COC(C(=O)[C@@H](O)[C@@H](C)O)[C@@H]1Cc2cc3cc(O[C@H]4C[C@@H](O[C@H]5C[C@@H](O)[C@H](O)C(C)O5)[C@H](O)C(C)O4)c(C)c(O)c3c(O)c2C(=O)[C@H]1O[C@H]1C[C@@H](O[C@H]2C[C@@H](O[C@H]3C[C@@H](O)[C@H](OC)C(C)O3)[C@@H](O)C(C)O2)[C@H](O)C(C)O1 (stereo not given in full)	3.51% (active)	0.837% (active)	7.56% (active)	14.8%	11.8%	19.1%	16.9%	5.62% (active)	20.3%	59.5%
C#Cc1cccc(Nc2ncnc3ccc(-c4cncc(NS(C)(=O)=O)c4)cc23)c1	7.86% (active)	26.3%	37.1%	21.9%	52.1%	0.85% (active)	-12.4% (active)	7.33% (active)	6.13% (active)	78.3%
COc1ccc2c(O)c(/C=C3\N=Nc4ncccc43)oc2c1C[C@H]1CCNC[C@H]1F	-40.2% (active)	9.58% (active)	5.11% (active)	16%	2.83% (active)	21%	2.29% (active)	1.29% (active)	-6.5% (active)	31.3%
COc1cc(OC)cc(C2=C3CC[C@@H]4[C@H](CC[C@]5(C)C(=O)CC[C@@H]45)C3=CC3C(O)c4cccnc4N4C(=O)COC234)c1 (stereo not given in full)	82.3%	96.2%	95%	95.5%	87.1%	116%	101%	115%	90.1%	105%
C=C1C(=O)O[C@H]2[C@H]1CC/C(COC(=O)CSCCSCC(=O)OC/C1=C/CC[C@@]3(C)O[C@H]3[C@H]3OC(=O)C(=C)[C@@H]3CC1)=C\CC[C@@]1(C)O[C@@H]21	-22.6% (active)	-29.7% (active)	4.46% (active)	21.8%	40.4%	89.3%	-9.6% (active)	-12.1% (active)	32.6%	59.5%
O=C(O)CNC1=C(Cl)C(=O)c2ccccc2C1=O	107%	87.4%	87.9%	118%	97%	114%	103%	97.5%	124%	98.3%
CC(C)(C)n1cc(-c2ccnc(NCCNS(=O)(=O)c3cccc4ccccc34)c2)c(-c2cccc(F)c2)n1	-20.7% (active)	-31.8% (active)	7.39% (active)	-15% (active)	-0.264% (active)	6.65% (active)	4.03% (active)	-68.6% (active)	-35.7% (active)	-9.97% (active)
Cc1nc2sc(C(=O)Nc3cccc(Cl)c3C)c(N)c2cc1C(=O)c1ccccc1	19.8%	6.33% (active)	9.81% (active)	31.1%	63.3%	3.83% (active)	28.6%	-19.1% (active)	12.2%	4.5% (active)
COc1cc2oc(-c3cccc(NC(=O)c4cccc(Br)c4)c3)cc(=O)c2c(OC)c1OC	43.2%	25.5%	34.8%	87.7%	58.7%	92.5%	58.8%	66.5%	47.1%	53.1%
COc1cc(/C=C/C(=O)c2cccc(Nc3nc(Nc4ccccc4)nc(Nc4ccccc4)n3)c2)cc(OC)c1OC	22.4%	-63.1% (active)	27.2%	78.8%	67.4%	90.3%	37.3%	44.9%	50.3%	40.6%
CCCCCCNC(=O)Oc1ccc(/C(=C(/C)Cc2ccc(OC)cc2)c2ccc(OCCCN(C)C)cc2)cc1	-53.3% (active)	-20.4% (active)	13.3%	85.3%	60.7%	88.4%	41.6%	55.9%	52.9%	67.5%
Oc1c(Cl)cc(Cl)c2ccc(Cn3cc(-c4cc(C(F)(F)F)cc(C(F)(F)F)c4)nn3)nc12	-14% (active)	3.44% (active)	53.6%	95.6%	48.6%	115%	82.3%	-4.28% (active)	94.9%	97.8%
N#Cc1c(-c2ccc(Cl)cc2)nc(SCC(=O)NC2=NN=C(c3ccccc3)CS2)[nH]c1=O	42.7%	73.5%	101%	112%	83.4%	47.5%	90.4%	83.7%	93.7%	86.7%
C=CC(=O)NCc1ccc(Nc2nccc(-c3ccc(N4CCCC4)c(C#N)c3)n2)cc1	5.13% (active)	46.7%	30.8%	75.3%	16.2%	29.6%	25.2%	33.4%	25.4%	34.4%
Cn1cc(-c2nc(-c3c[nH]c4ccncc34)cs2)c2ccccc21	-9.5% (active)	-29% (active)	49.4%	71.8%	52.1%	77.3%	67.3%	85.8%	90.1%	86.4%
COc1cc2c(c(OC)c1OC)CCC(c1cccc(C(=O)Nc3cccc(Br)c3)c1)O2 (stereo not given)	35.6%	50%	81.1%	81.3%	55%	78%	81.8%	74.7%	66.7%	79.6%
O=C(Cn1c(=O)sc2nc3ccccc3nc21)Nc1ncc(Cc2cccc(Cl)c2Cl)s1	101%	97.5%	97%	101%	102%	95.1%	81.3%	111%	90.2%	89.6%
